# TrxR1 substrate: is turned over as a substrate by rat TrxR1; AID 588456; Potency, µM (top dose mostly 114 µM), inactives show at the top dose activity change, negative = substrate turnover; 0.01% of 390,000 active; purified TrxR1 substrate turnover, NADPH consumption readout; note: nearly all actives have a fitted effect of over 50% in size
#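 Rat TrxR1, dispensed at 90 nM, was prereduced with 400 uM NADPH (final) for 5 min at ~22 deg C, then incubated with compound 15 min before 400 uM selenite. A first-read NADPH fluorescence drop versus no-compound background flagged substrates.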
# TrxR1 inh: rat TrxR1 inhibition | AID 588453 | Potency, µM (highest dose often 114 µM), inactives show at the highest dose activity change, negative = inhibition, most hits filed as inhibitors | O89049 | recombinant rTrxR1, NADPH fluorescence consumption, selenite substrate | 1% of 390,000 active; note: nearly all actives have a fitted effect of over 65% in size
#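 Rat TrxR1 (90 nM in the dispensed reagent) was pre-reduced with 400 uM NADPH for 5 min at room temperature, then incubated with compound for 15 min. After 400 uM selenite was added, NADPH fluorescence (Ex 340/Em 450 nm) was followed for 8 min.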
# Anesthetic bind: candidate novel general anesthetic via apoferritin binding. P02791. apoferritin/1-aminoanthracene competitive binding, fluorescence. Potency, µM (series often up to 77.5 µM), inactives show at the top dose activity change, negative = displacement, actives largely listed as inhibitors. 0.074% of 350,000 active. AID 485281; note: nearly all actives have a fitted effect of over 20% in size
# Target sequence (P02791 2-175 limits assumed): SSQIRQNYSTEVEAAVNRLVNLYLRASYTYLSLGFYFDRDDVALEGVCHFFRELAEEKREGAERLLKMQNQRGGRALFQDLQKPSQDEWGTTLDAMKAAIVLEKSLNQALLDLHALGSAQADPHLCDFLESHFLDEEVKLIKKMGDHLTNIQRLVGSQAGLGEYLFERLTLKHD
#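 Read-out: endpoint 1-AMA fluorescence, excitation 380 nm and emission 535 nm, after compounds sit 10 min at room temperature with 10 uM horse-spleen apoferritin in 50% saturated 1-AMA/PBS. Values come from four-parameter Hill fits.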
# PKM2 activator: activators of human pyruvate kinase M2 | AID 1631 | 0.34% of 260,000 active | Potency, µM (top dose mostly 57.5 µM), without a hit: at the highest dose activation, actives largely listed as activators | purified PKM2, Kinase-Glo ATP luminescence, activation; response scale: 0% is enzyme alone, no compound; note: nearly all actives have a fitted effect of over 55% in size
#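 Purified hPK-M2 (>95%) run at intermediate activity with 0.1 mM ADP and 0.5 mM PEP in 50 mM imidazole pH 7.2, KCl, MgCl2; 1 h room temperature. ATP formed read by Kinase-Glo luminescence; normalized to uninhibited and no-enzyme controls.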
# GALK inh: inhibitors of human galactokinase; P51570; Purified GALK, Kinase-Glo residual ATP luminescence; Potency, µM (series often up to 57.5 µM), inactives show at the top dose activity change, negative = inhibition, usual class: inhibitors; 0.007% of 270,000 active; AID 1868
# Target sequence (P51570 whole entry, looked up): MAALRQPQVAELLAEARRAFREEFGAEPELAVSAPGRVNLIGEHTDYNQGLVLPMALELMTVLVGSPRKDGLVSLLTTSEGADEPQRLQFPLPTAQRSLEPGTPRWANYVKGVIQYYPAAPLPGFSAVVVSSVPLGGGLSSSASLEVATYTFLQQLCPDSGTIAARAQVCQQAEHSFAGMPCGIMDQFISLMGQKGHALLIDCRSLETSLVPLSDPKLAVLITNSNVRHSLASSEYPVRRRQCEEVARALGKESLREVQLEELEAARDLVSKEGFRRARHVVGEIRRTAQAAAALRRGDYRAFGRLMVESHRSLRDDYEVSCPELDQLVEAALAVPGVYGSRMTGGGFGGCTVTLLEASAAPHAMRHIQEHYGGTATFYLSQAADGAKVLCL
#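 5 nM enzyme, 35 uM ATP, 100 uM galactose, 20 mM HEPES pH8.0, 5 mM MgCl2; 1 h RT; residual ATP by Kinase-Glo Plus luminescence, qHTS format.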
# IDH1 R132H inh: human IDH1 R132H inhibition | AID 602179 | 0.093% of 390,000 active | IDH1-R132H enzyme, NADPH consumption, diaphorase/resazurin fluorescence | O75874 | Potency, µM (top dose mostly 76.6 µM), inactives show top-dose activity change, negative = inhibition, hits mostly inhibitors; note: nearly all actives have a fitted effect of over 65% in size
#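 IDH1-R132H (0.5 ug/mL dispensed) in pH 7.5 Tris buffer was preincubated 30 min with compound, then given a substrate mix of 0.016 mM NADPH and 2 mM alpha-KG for 80 min at room temperature; remaining NADPH was read by diaphorase/resazurin fluorescence.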
# Active calls of the source: *; ? = inconclusive; · = no result shown; ! = repeats disagree; [ ] = another dose, or the depositor's remark. An excerpt weighted towards active compounds, which were near 1.3% of everything screened. Calls come from the whole dose curve; as a rule, active = well fitted curve in the direction sought with a large enough effect; inconclusive = small, poorly fitted or top-dose-only effect, or another doubt; inactive = no such curve, though single readings can be large; an effect the other way counts as inactive or inconclusive. % is set by controls: 0 for no effect and ±100 for the full control effect; potency is the fitted concentration of half-maximal effect.
SMILES,TrxR1 substrate,TrxR1 inh,Anesthetic bind,PKM2 activator,GALK inh,IDH1 R132H inh
O=c1oc2c3c(ccc2c2ccccc12)OCN(Cc1ccc(Cl)cc1)C3,12%,31%,1%,·,·,28%
O=C(Nc1ccc(Cl)cc1Cl)[C@@H]1CC=C[C@@H]2CCN(Cc3ccccc3)C(=O)[C@@H]21,4%,15%,·,·,·,·
Cc1ccc(NC(=S)NCC23C=CC(O2)C2C(=O)N(c4ccc(C)cc4)C(=O)C23)cc1 (configuration not stated),1%,10µM*,-9%,?,1%,2%
S=C(Nc1ccc(N2CCOCC2)cc1)Nc1ccc2nc(-c3ccco3)c(-c3ccco3)nc2c1,-9%,2.5µM*,152%,-7%,-3%,0%
Cc1cccc(C(=O)NCC(c2ccco2)S(=O)(=O)c2cccs2)c1 (configuration not stated),2%[57.1 µM],-6%[57.1 µM],5%,·,·,-3%
COc1ccccc1N1CCN(C(=O)CSc2nc(C)c(Cc3ccccc3)c(=O)[nH]2)CC1,-3%[57.1 µM],-6%[57.1 µM],-18%,13µM*,-3%,-2%
OCc1ccccc1CNCc1ccccc1,12%,22%,-10%,15%,2%,-2%
OC(C1=C/C(=C\c2ccncc2)c2ccccc21)c1ccncc1 (configuration not stated),-6%,-9%,·,·,·,·
CCc1nnc(NS(=O)(=O)c2ccc(NC(=O)c3ccc(Cl)cc3)cc2)s1,0%,24%,-6%,2%,-2%,7%
CC(NC(=O)Cn1c(=O)[nH]c2ccsc2c1=O)C12CC3CC(CC(C3)C1)C2 (configuration not stated),9%,12%,14µM*,0%,1%,2%
O=[N+]([O-])c1ccc(NCCNS(=O)(=O)c2ccccc2)c(C(F)(F)F)c1,-2%[57.1 µM],10%[57.1 µM],?,28µM*,-2%,0%
Cc1cc(C)cc(C(=O)C[n+]2cccc(Br)c2)c1,1%,-6%,·,·,·,·
COc1ccc(NC(=S)Nc2ccc3nccnc3c2)cc1,-15%,16µM*,191%,-11%,1%,2%
O=C(Nc1ccc(NC(=S)NC(=O)c2cccs2)cc1)c1ccccc1,2%,-21%,1%,0%,1%,-6%
Cc1ccc(-n2ncc(C(=O)N3CCN(C(=O)c4ccco4)CC3)c2C2CCN(C(=O)OC(C)(C)C)CC2)cc1C,-8%,28µM*,-5%,·,7%,-1%
CCOc1ccccc1-n1c(CN2CCN(C(=O)c3ccco3)CC2)nc2ccccc2c1=O,10%,20µM*,-13%,?,-2%,7%
COc1ccc2cc(-c3nnc(Nc4ccccc4)s3)c(=O)oc2c1,0%[57.1 µM],21%[57.1 µM],0%,·,·,6%
Cn1c(C(c2cc3ccccc3n2C)c2cc3ccccc3n2C)cc2ccccc21,0%,-26%,·,·,·,·
Cc1cc(C)c2[nH]c(=O)c(C(c3nnnn3C(C)(C)C)N3CCN(C(=O)c4ccco4)CC3)cc2c1 (configuration not stated),18%,16µM*,-14%,11µM*,-2%,5%
Cc1oc(-c2cccc(Cl)c2)nc1Cn1c(SCc2ccccc2F)nc2ccncc21,5%,12%,-10%,·,·,-10%
CCCC(=O)OCCNc1cc(Sc2nccn2C)c2nonc2c1[N+](=O)[O-],1%,0.56µM*,-16%,?,1%,2%
Cc1cc(NS(=O)(=O)c2ccc(NC(=O)/C=C/c3ccco3)cc2)nc(C)n1,-10%,13µM*,0%,5%,-4%,-1%
Cc1ccccc1OCc1nnc2c3cnn(C)c3ncn12,-5%,0%,-7%,28µM*,4%,8%
CC(C)N1CCc2c(sc(NC(=O)CCS(=O)(=O)c3ccccc3)c2C#N)C1,-7%,10µM*,8%,9%,5%,8%
Cc1ccc(/C=C/c2onc(C)c2S(=O)(=O)N2CCC(C(=O)NCc3ccc(OC(C)C)cc3)CC2)cc1,-1%[57.1 µM],-9%[57.1 µM],?,·,·,13%
SMILES,TrxR1 substrate,TrxR1 inh,Anesthetic bind,PKM2 activator,GALK inh,IDH1 R132H inh
O=C1CS(=O)(=O)N(Cc2cccc(F)c2)c2ccc(Br)cc21,-4%,79µM*,·,·,·,5%
Cc1nc2ccccc2n1Cc1ccccc1,7%,19%,-11%,0%,3%,5%
Cc1cc(C(=O)NCCC2=CCCCC2)c(C)o1,-7%,32µM*,-13%,14%,0%,5%
COc1cc(Cl)c(NC(=O)c2cc3ccccn3n2)c(OC)c1,6%[57.1 µM],27%[57.1 µM],2%,·,·,62%
COc1ccc(S(=O)(=O)N2CCN(C(=O)/C=C/c3ccco3)CC2)cc1,-2%,13µM*,·,·,·,-1%
Cc1ccc(C)c2[nH]c(=O)c(C(c3nnnn3C(C)(C)C)N3CC=C(c4ccc(F)cc4)CC3)cc12 (configuration not stated),11%[0.457 µM],71µM*,-11%,1%,-1%,7%
CCCn1c2ccccc2c2cnn(CC(=O)NCC3CCN(Cc4ccccc4C)CC3)c(=O)c21,-2%,-1%,-13%,·,·,6%
Cc1cc(C)cc(C(=O)NC(=S)Nc2cccnc2)c1,4%,45µM*,-13%,0%,6%,0%
Cc1nc(NC(=O)c2ccc(Br)o2)ccc1Br,-6%,18%,?,-10%,-3%,0%
COc1cc2c(cc1OC)C(CCc1ccccc1)=NCC2,369%,89µM*,258%,-1%,4%,0%
COc1ccccc1NC(=O)CSc1nc(N)c(C#N)cc1C#N,3%,5%,-6%,14µM*,-2%,-7%
O=S(=O)(/C(=C\c1ccc(C(F)(F)F)cc1)c1nc2ccccc2[nH]1)c1ccccc1,-2%,4.5µM*,·,·,·,-16%
O=C(NCc1ccc(F)cc1Cl)c1ccc(CSCc2ccccc2Cl)o1,0%[57.1 µM],20%[57.1 µM],10%,·,·,4%
Cc1oc2ncnc(N3CCCCC3)c2c1C(=O)Nc1cccc(Cl)c1C,-13%,-12%,-3%,·,·,10%
CCOC(=O)c1cc(C)n(CC2CCC(C(=O)Nc3cccc(C(C)=O)c3)CC2)c1C (configuration not stated),-4%,22%,-13%,·,·,35%
CCOc1ccc(NC(=O)c2nc(S(=O)(=O)Cc3ccc(F)cc3)ncc2Cl)cc1,1%,4.5µM*,·,·,·,·
O=C(Cc1ccc(F)cc1)Nc1nnc2n1CCS2,3%[57.1 µM],26%[57.1 µM],-2%,·,·,-24%
CCOC(=O)C1=C(CCl)NC(=O)NC1c1ccc2c(c1)OCO2 (configuration not stated),3%,11µM*,-4%,1%,2%,-9%
CCC1CCCCN1S(=O)(=O)c1ccc(NC(=O)c2nc(SC)ncc2Cl)cc1 (configuration not stated),-1%,24%,?,·,·,-22%
